Here are results for 44 sequences from the supplement of paper PMC3545927.

This experiment deals with furin, P09958. In words: furin cleavage Z-score vs untreated control; higher = more cleavage, active = 3.5 or more, inactive = 1 or less, 8 variable residues between constant flanks. An outline of the steps: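 Magnetic beads held 8-mer peptides by the N-terminus, each fused to a cDNA oligonucleotide, and purified furin was added for 7.5, 15 or 30 min. Released DNA was sequenced after PCR adapter tagging. The cleavage Z-score is the log count relative to furin-free reactions, lowess-adjusted and divided by median absolute deviation.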
furin, P09958, sequence (P09958 whole entry, the tested form may be a part): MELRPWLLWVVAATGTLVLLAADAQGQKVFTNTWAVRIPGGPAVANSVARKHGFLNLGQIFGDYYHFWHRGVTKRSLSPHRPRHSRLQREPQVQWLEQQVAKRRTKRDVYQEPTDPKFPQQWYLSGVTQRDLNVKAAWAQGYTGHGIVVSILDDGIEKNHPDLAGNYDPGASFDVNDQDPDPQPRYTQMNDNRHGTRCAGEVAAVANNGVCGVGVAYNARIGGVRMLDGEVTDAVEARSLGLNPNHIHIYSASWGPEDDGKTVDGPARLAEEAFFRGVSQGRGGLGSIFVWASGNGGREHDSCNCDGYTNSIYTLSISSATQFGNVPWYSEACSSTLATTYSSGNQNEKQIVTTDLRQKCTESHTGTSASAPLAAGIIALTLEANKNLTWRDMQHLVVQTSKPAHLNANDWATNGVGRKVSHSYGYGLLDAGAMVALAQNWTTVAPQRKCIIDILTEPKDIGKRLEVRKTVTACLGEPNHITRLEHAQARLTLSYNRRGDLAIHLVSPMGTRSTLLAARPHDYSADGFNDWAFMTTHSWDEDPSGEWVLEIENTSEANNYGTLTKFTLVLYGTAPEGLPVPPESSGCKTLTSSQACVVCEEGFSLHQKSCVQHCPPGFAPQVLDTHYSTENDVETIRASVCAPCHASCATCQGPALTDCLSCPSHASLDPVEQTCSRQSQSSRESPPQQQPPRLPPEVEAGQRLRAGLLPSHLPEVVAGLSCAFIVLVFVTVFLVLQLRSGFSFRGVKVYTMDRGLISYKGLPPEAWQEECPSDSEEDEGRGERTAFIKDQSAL

Some of the results follow. No count for the full screen is at hand.
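Further: purified furin at 1:10 enzyme:substrate in 50 mM HEPES pH 7.5.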

B1: HC198 (peptide)
chain: CATWAQPGYPAGNASASA
Consider B1, for which the “furin cleavage Z-score” value by setting is: (7.5 min) -0.244 (inactive); (15 min) 0.873 (inactive); (30 min) -0.438 (inactive).

B2: FS-2116 (peptide)
chain: CAWWARSVGGAGNASASA
For the sequence B2, the “furin cleavage Z-score” value reads like this: (7.5 min) 0.297 (inactive); (15 min) 0.813 (inactive); (30 min) 1.73.

B3: FS-2434 (peptide)
chain: CARNKKSIAVAGNASASA
With B3, the “furin cleavage Z-score” value reads like this: (7.5 min) -0.82 (inactive); (15 min) 0.605 (inactive); (30 min) 1.7.

B4: FS-2497 (peptide)
chain: CARNKKSKMDAGNASASA
On to B4, for which the “furin cleavage Z-score” value (7.5 min) was -0.56 (inactive), the “furin cleavage Z-score” value (15 min) was -0.669 (inactive) and the “furin cleavage Z-score” value (30 min) was -0.939 (inactive).

B5: FS-3008 (peptide)
chain: CARNKRPTFLAGNASASA
With B5, the “furin cleavage Z-score” value reads like this: (7.5 min) -0.0512 (inactive); (15 min) 0.819 (inactive); (30 min) -0.221 (inactive).

B6: FS-1911 (peptide)
chain: CARNKRSTQIAGNASASA
With B6, the “furin cleavage Z-score” value is, setting by setting: (7.5 min) 10.5 (active); (15 min) 12.3 (active); (30 min) 10.9 (active).

B7: FS-1758 (peptide)
chain: CARNKRSHSGAGNASASA
As for B7, the “furin cleavage Z-score” value by setting is: (7.5 min) 5.74 (active); (15 min) 8.23 (active); (30 min) 6.55 (active).

B8: FS-2120 (peptide)
chain: CAFRKRSHSKAGNASASA
Take B8: the “furin cleavage Z-score” value was -0.356 (inactive) (7.5 min), -1.2 (inactive) (15 min) and -1.04 (inactive) (30 min).

B9: FS-1862 (peptide)
chain: CARNKRDTMVAGNASASA
As for B9, the “furin cleavage Z-score” value was 12.3 (active) (7.5 min), 13.2 (active) (15 min) and 10.9 (active) (30 min).

B10: FS-1910 (peptide)
chain: CARNKRFYGGAGNASASA
Regarding B10, the “furin cleavage Z-score” value by setting is: (7.5 min) 0.307 (inactive); (15 min) 0.312 (inactive); (30 min) 2.91.

B11: FS-2729 (peptide)
chain: CARNKRSKSNAGNASASA
Regarding B11, the “furin cleavage Z-score” value (7.5 min) is 7.79 (active), the “furin cleavage Z-score” value (15 min) was 9.35 (active) and the “furin cleavage Z-score” value (30 min) was 7.37 (active).

B12: FS-2282 (peptide)
chain: CARNKKQNSQAGNASASA
For B12, the “furin cleavage Z-score” value is, setting by setting: (7.5 min) 1.09; (15 min) -0.5 (inactive); (30 min) -0.768 (inactive).

B13: HC2226 (peptide)
chain: CAEVVTSTMVAGNASASA
Turning to B13, the “furin cleavage Z-score” value (7.5 min) is 1.1, the “furin cleavage Z-score” value (15 min) was 0.363 (inactive) and the “furin cleavage Z-score” value (30 min) amounted to 1.25.

B14: HC2007 (peptide)
chain: CAVFCCSMSYAGNASASA
Regarding B14, the “furin cleavage Z-score” value is, setting by setting: (7.5 min) -1.31 (inactive); (15 min) -1.48 (inactive); (30 min) -0.762 (inactive).

B15: HC1839 (peptide)
chain: CAPTPCSGSWAGNASASA
For the sequence B15, the “furin cleavage Z-score” value is, setting by setting: (7.5 min) -0.934 (inactive); (15 min) -0.739 (inactive); (30 min) -1.08 (inactive).

B16: HC390 (peptide)
chain: CACRPLTDFDAGNASASA
As for B16, the “furin cleavage Z-score” value is, setting by setting: (7.5 min) -1.1 (inactive); (15 min) 0.259 (inactive); (30 min) -1.94 (inactive).

B17: HC2321 (peptide)
chain: CANVPCHRPSAGNASASA
As for B17, the “furin cleavage Z-score” value is, setting by setting: (7.5 min) 0.0675 (inactive); (15 min) 0.859 (inactive); (30 min) 1.03.

B18: HC377 (peptide)
chain: CALNTGWLAGAGNASASA
On to B18, for which the “furin cleavage Z-score” value (7.5 min) was -0.173 (inactive), the “furin cleavage Z-score” value (15 min) is -0.464 (inactive) and the “furin cleavage Z-score” value (30 min) is 0.636 (inactive).

B19: HC2554 (peptide)
chain: CASTPCSAKLAGNASASA
In the case of B19, the “furin cleavage Z-score” value runs as follows: (7.5 min) 0.275 (inactive); (15 min) 1.72; (30 min) 1.78.

B20: HC538 (peptide)
chain: CANAASLAGTAGNASASA
Consider B20, for which the “furin cleavage Z-score” value is 0.915 (inactive) (7.5 min), 0.0856 (inactive) (15 min) and 0.369 (inactive) (30 min).

B21: HC1001 (peptide)
chain: CAVIVGRVVLAGNASASA
Take B21: the “furin cleavage Z-score” value is -0.946 (inactive) (7.5 min), -1.25 (inactive) (15 min) and -0.791 (inactive) (30 min).

B22: FS-652 (peptide)
chain: CAFPNRDQRDAGNASASA
As to B22, the “furin cleavage Z-score” value runs as follows: (7.5 min) -0.191 (inactive); (15 min) -0.415 (inactive); (30 min) -0.133 (inactive).

B23: FS-459 (peptide)
chain: CALRRRCQRDAGNASASA
Take B23: the “furin cleavage Z-score” value is 9.61 (active) (7.5 min), 9.12 (active) (15 min) and 7.39 (active) (30 min).

B24: FS-2124 (peptide)
chain: CALRRRGPGKAGNASASA
Turning to B24, the “furin cleavage Z-score” value is -0.105 (inactive) (7.5 min), -1.37 (inactive) (15 min) and -1.45 (inactive) (30 min).

B25: FS-343 (peptide)
chain: CAKPMRQQRDAGNASASA
As for B25, the “furin cleavage Z-score” value reads like this: (7.5 min) 5.15 (active); (15 min) 5.86 (active); (30 min) 7.03 (active).

B26: FS-56 (peptide)
chain: CALRRVLRRDAGNASASA
As to B26, the “furin cleavage Z-score” value (7.5 min) was 4.93 (active), the “furin cleavage Z-score” value (15 min) is 4.47 (active) and the “furin cleavage Z-score” value (30 min) was 5.29 (active).

B27: HC1303 (peptide)
chain: CALPVWARPDAGNASASA
Regarding B27, the “furin cleavage Z-score” value is -0.876 (inactive) (7.5 min), -0.333 (inactive) (15 min) and -0.285 (inactive) (30 min).

B28: FS-509 (peptide)
chain: CATKRRNQRDAGNASASA
As to B28, the “furin cleavage Z-score” value is, setting by setting: (7.5 min) 9.77 (active); (15 min) 11 (active); (30 min) 8.15 (active).

B29: HC1867 (peptide)
chain: CATTFCSGSWAGNASASA
Regarding B29, the “furin cleavage Z-score” value is, setting by setting: (7.5 min) 0.273 (inactive); (15 min) 0.134 (inactive); (30 min) -0.205 (inactive).

B30: HC1061 (peptide)
chain: CALTTSQTLLAGNASASA
In the case of B30, the “furin cleavage Z-score” value reads like this: (7.5 min) -1.15 (inactive); (15 min) 0.0331 (inactive); (30 min) 0.232 (inactive).

B31: HC1594 (peptide)
chain: CAIYGACYSIAGNASASA
As to B31, the “furin cleavage Z-score” value was 0.0718 (inactive) (7.5 min), 0.563 (inactive) (15 min) and -0.201 (inactive) (30 min).

B32: HC679 (peptide)
chain: CARGLLGCIIAGNASASA
B32: the “furin cleavage Z-score” value is -0.71 (inactive) (7.5 min), -0.595 (inactive) (15 min) and -1.08 (inactive) (30 min).

B33: FS-1606 (peptide)
chain: CARLARASRDAGNASASA
In the case of B33, the “furin cleavage Z-score” value is 6.41 (active) (7.5 min), 5.81 (active) (15 min) and 5.23 (active) (30 min).

B34: FS-205 (peptide)
chain: CAVHSRASRDAGNASASA
With B34, the “furin cleavage Z-score” value is, setting by setting: (7.5 min) 6.86 (active); (15 min) 6.96 (active); (30 min) 4.81 (active).

B35: HC2381 (peptide)
chain: CAEVPCHNPSAGNASASA
For the sequence B35, the “furin cleavage Z-score” value is -0.125 (inactive) (7.5 min), 0.398 (inactive) (15 min) and -1.22 (inactive) (30 min).

B36: FS-1462 (peptide)
chain: CALPEAGRRSAGNASASA
B36: the “furin cleavage Z-score” value is, setting by setting: (7.5 min) -0.222 (inactive); (15 min) -0.673 (inactive); (30 min) -1.48 (inactive).

B37: FS-295 (peptide)
chain: CASLARGRRSAGNASASA
In the case of B37, the “furin cleavage Z-score” value is 9.48 (active) (7.5 min), 9.53 (active) (15 min) and 7.6 (active) (30 min).

B38: FS-1279 (peptide)
chain: CASGYRGRRSAGNASASA
As for B38, the “furin cleavage Z-score” value reads like this: (7.5 min) 10.4 (active); (15 min) 9.6 (active); (30 min) 8.02 (active).

B39: FS-1504 (peptide)
chain: CAYLNRGRRSAGNASASA
As for B39, the “furin cleavage Z-score” value runs as follows: (7.5 min) 8.94 (active); (15 min) 11.8 (active); (30 min) 8.66 (active).

B40: FS-577 (peptide)
chain: CAYYHRHTRSAGNASASA
Consider B40, for which the “furin cleavage Z-score” value is, setting by setting: (7.5 min) 0.662 (inactive); (15 min) 0.71 (inactive); (30 min) 1.07.

B41: FS-869 (peptide)
chain: CASPARLARRAGNASASA
B41: the “furin cleavage Z-score” value was 0.549 (inactive) (7.5 min), 3.9 (active) (15 min) and 4.41 (active) (30 min).

B42: FS-1015 (peptide)
chain: CAIPRRHTRSAGNASASA
In the case of B42, the “furin cleavage Z-score” value is 4.95 (active) (7.5 min), 4.88 (active) (15 min) and 4.46 (active) (30 min).

B43: FS-363 (peptide)
chain: CALVSRVTRSAGNASASA
As to B43, the “furin cleavage Z-score” value (7.5 min) is 13 (active), the “furin cleavage Z-score” value (15 min) was 12.8 (active) and the “furin cleavage Z-score” value (30 min) was 10.3 (active).

B44: FS-1414 (peptide)
chain: CASPERHTRSAGNASASA
On to B44, for which the “furin cleavage Z-score” value (7.5 min) was 9.58 (active), the “furin cleavage Z-score” value (15 min) is 9.61 (active) and the “furin cleavage Z-score” value (30 min) was 8.51 (active).
